The results in this text go back to PubChem BioAssay (NCI).

Structures are written as SMILES. Several values for one entry are separate records, joined by “and”; a condition that tells them apart may be missing. Identical values can stand only once. The panel holds about 83,000 compounds, 20% with a hit somewhere; the sample as a whole holds those more often.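 Method: cells in 96-well plates; compound added at one concentration; 48 h incubation; percent growth measured; values under 10 scored active.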 Unmarked numbers belong to inactive results. Activity calls are given as the source filed them.

Test in all cases: NCI-60 one-dose screen, 48 h (100 = growth as untreated, 0 = no growth, -100 = all killed)
Experiment [1] concerns MOLT-4 leukemia. The note with it: 10 µM.
Experiment [2] deals with SR leukemia. The note with it: 10 µM.
For experiment [3], the system named is RPMI-8226 leukemia. The note with it: 10 µM.
In experiment [4] the test system is OVCAR-5 ovarian. The note with it: 10 µM.
In experiment [5] the test system is OVCAR-4 ovarian. The note with it: 10 µM.
The subject of experiment [6] is SK-OV-3 ovarian. The note with it: 10 µM.
Experiment [7] concerns IGROV1 ovarian. The note with it: 10 µM.
The subject of experiment [8] is OVCAR-3 ovarian. The note with it: 10 µM.
In experiment [9] the test system is NCI/ADR-RES ovarian. The note with it: 10 µM.
The subject of experiment [10] is T-47D breast. The note with it: 10 µM.
Experiment [11] has as its system BT-549 breast. The note with it: 10 µM.
For experiment [12], the system named is MDA-MB-435 melanoma. The note with it: 10 µM.
For experiment [13], the system named is SW-620 colon. The note with it: 10 µM.
The test system of experiment [14] is MCF7 breast.
The subject of experiment [15] is HCT-116 colon. The note with it: 10 µM.
Experiment [16] has as its system KM12 colon. The note with it: 10 µM.
Experiment [17] deals with OVCAR-8 ovarian. The note with it: 10 µM.
In experiment [18] the test system is HS 578T breast. The note with it: 10 µM.
Experiment [19] relates to HCC-2998 colon. The note with it: 10 µM.

For the compound `S=C=NCCc1ccccc1`, the growth in [1] was 53.4%; in experiment [2] it was 6.81% (active); in [3], -18.9% (active); in experiment [4], 33.2%; in experiment [5], 69.5%; in [6], 122%. The growth in experiment [7] was 44.1%; in experiment [8], 72%; in experiment [9], 21.4%; in experiment [10], 40.4%; in [11] it was -20.2% (active); in experiment [12], 66.4%. Further, the growth in [13] was 56%; in [14] (10 µM unless noted) it was 20.3%; in [15] it was 27.1%; in [16], 41.9%.

With `C[C@]12CC[C@H]3[C@@H](CCC4=CC(=O)CC[C@@H]43)[C@@H]1CC[C@@H]2OC(=O)N(CCCl)N=O`, the growth in experiment [1] is 12.8%; in experiment [3] it was 5.42% (active); in experiment [17], 54.3%; in experiment [4] it was 108%; in [5], 84.8%; in experiment [6], 46.7%. The growth in experiment [7] was -2.36% (active); in experiment [8], 89.9%; in experiment [18], 69.7%; in [9], 49%; in experiment [10], 54.2%; in experiment [11] it was 66.6%. For the same compound, the growth in experiment [12] is 68.5%; in experiment [13] it was 52.5%; in [14] (10 µM unless noted), 58.4%; in [15] it was 51.7%; in experiment [16], 28.2%.

As to `Oc1c(Cl)cc(Cl)c2ccccc12.[Cu+2]`, the growth in [1] was 70.7%; in experiment [2], 31.4%; in [17], 83%; in experiment [4], 127%; in experiment [5], 55.8%; in experiment [6], 87.2%. For the same compound, the growth in [7] is 74.8%; in [8] it was 79.7%; in [18] it was 88.9%; in [9], 91.9%; in experiment [10], 82.9%; in experiment [11] it was 106%. For the same compound, the growth in experiment [12] is -83.4% (active); in experiment [13], 88.3%; in [14] (10 µM unless noted) it was 74.3%; in experiment [15], 71.8%; in [19], 86%; in experiment [16], 98.9%.

Consider `CC(C)C1(NC(=O)C2CC3c4cccc5[nH]cc(c45)CC3N(C)C2)OC2(O)C3CCCN3C(=O)C(Cc3ccccc3)N2C1=O` (configuration not stated), for which the growth was 65.8% in experiment [1]; 87.8% in [2]; 108% in experiment [3]; 72.2% in experiment [4]; 70.9% in experiment [5]; 116% in experiment [6]. In addition, the growth is 108% in [7]; 116% in experiment [8]; 99.5% in experiment [18]; 102% in experiment [9]; 103% in experiment [10]; 91.4% in experiment [11]. Also, the growth in experiment [12] is 102%; in [13] it was 103%; in [14] (10 µM unless noted), 95.8%; in experiment [15], 95.8%; in experiment [16], 106%.

For the compound `CC1CCC2(OC1)OC1C(O)C3C4CCC5CC(OC6OC(CO)C(OC7OC(CO)C(O)C(OC8OCC(O)C(O)C8O)C7OC7OC(CO)C(O)C(OC8OC(CO)C(O)C(O)C8O)C7O)C(O)C6O)C(O)CC5(C)C4CCC3(C)C1C2C` (configuration not stated), the growth in experiment [1] is 28.8%; in [2], 9.36% (active); in experiment [3], -47.1% (active); in [4], -62.6% (active); in [5], -66.7% (active); in experiment [6], -35.8% (active). Further, the growth in experiment [7] is -47.7% (active); in [8], -83.1% (active); in experiment [9], -59.4% (active); in [10] it was 50.1%; in experiment [11], -74.8% (active); in experiment [12] it was 47.5%. Also, the growth was 51.2% in [13]; -34% (active) in experiment [14] (10 µM); -84.7% (active) and -85.4% (active) in experiment [14] (100 µM); -72% (active) in [15]; 34.2% in [16].

Take `C=C1C(=O)O[C@@H]2C[C@@H](C)[C@@H]3C=CC(=O)[C@@]3(C)[C@@H](O)[C@H]12`: the growth in experiment [1] was -48.5% (active); in experiment [2], -11.7% (active); in [3], -52.3% (active); in experiment [4], 5.71% (active); in experiment [5] it was -36.6% (active); in experiment [6], 11.5%. The growth is -90.5% (active) in experiment [7]; -100% (active) in experiment [8]; 18.2% in experiment [18]; 12.9% in experiment [9]; -58.1% (active) in experiment [10]; -85.1% (active) in experiment [11]. The growth in experiment [12] was -88.2% (active); in experiment [13], -30.5% (active); in experiment [14] (10 µM unless noted) it was -4.11% (active); in [15], -93.5% (active); in [16], -84.3% (active).
